# Measured values reported in PubChem BioAssay (NCI).
# This is part of a sample that, as a whole, favours compounds with a hit. Of some 79,000 tested, about 15% had one in any assay. A number with no mark means an inactive call. Calls of active or inactive are those of the source. No stated cut-off is given here; in the data, active means growth inhibition above about 70%; inactive means the rest.
# Tests used:
# [1] = NCI Yeast Anticancer Drug Screen. Data for the rad50 strain (AID 155);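 further: 0% = growth of vehicle-only cultures of the same strain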; conditions: S. cerevisiae rad50 strain growth inhibition, stronger effect = higher value
# Method in brief: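 Cells are treated with compound, grown, and their growth is then scored against vehicle-only cultures of the same repair-deficient yeast strain.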
# [2] = NCI Yeast Anticancer Drug Screen. Data for the mec2-1 strain (AID 157); conditions: S. cerevisiae mec2-1 strain, stronger effect = higher value
# Method in brief: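 Vehicle-treated cultures served as reference for growth inhibition of compound-exposed mec2-1 yeast.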
# [3] = NCI Yeast Anticancer Drug Screen. Data for the sgs1 mgt1 strain (AID 161);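 further: 0% = growth of cultures given vehicle only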; conditions: S. cerevisiae sgs1 mgt1 strain, stronger effect = higher value
# Method in brief: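 Read-out: growth inhibition vs vehicle controls. Cells: mutant yeast strain deficient in DNA damage repair.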
# [4] = NCI Yeast Anticancer Drug Screen. Data for the cln2 rad14 strain (AID 165);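 further: 0% = growth equal to vehicle treated cultures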; conditions: S. cerevisiae cln2 rad14 strain, stronger effect = higher value
# Method in brief: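 Each compound was tested on cln2 rad14 yeast. Inhibition of growth was calculated against vehicle-exposed controls.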
# [5] = NCI Yeast Anticancer Drug Screen. Data for the bub3 strain (AID 167); conditions: S. cerevisiae bub3 mutant strain, stronger effect = higher value
# Method in brief: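 Part of a panel of yeast mutants defective in DNA damage repair or cell cycle regulation. Each strain is grown with compound, and inhibition is calculated relative to solvent-treated cultures.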
# [6] = NCI Yeast Anticancer Drug Screen. Data for the mlh1 rad18 strain (AID 175); conditions: S. cerevisiae mlh1 rad18 strain growth inhibition, stronger effect = higher value
# Method in brief: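 Vehicle-treated cultures served as the reference for growth inhibition in a yeast strain carrying DNA damage repair alterations exposed to each compound.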
# [7] = at 5.0 µM (retest, dose inferred, filed as 0.5)
# [8] = at 50.0 µM (retest, dose inferred, filed as 5.0)
SMILES,"growth inhibition [1, 7]","growth inhibition [1, 8]",growth inhibition ([1]; at 50.0 µM),"growth inhibition [2, 7]","growth inhibition [2, 8]",growth inhibition ([2]; at 50.0 µM),"growth inhibition [3, 7]","growth inhibition [3, 8]",growth inhibition ([3]; at 50.0 µM),"growth inhibition [4, 7]","growth inhibition [4, 8]",growth inhibition ([4]; at 50.0 µM),"growth inhibition [5, 7]","growth inhibition [5, 8]",growth inhibition ([5]; at 50.0 µM),"growth inhibition [6, 7]","growth inhibition [6, 8]",growth inhibition ([6]; at 50.0 µM)
CC(=O)NNc1ccc(Cl)cc1[N+](=O)[O-],18%,30%,51%,-5%,26%,25.3%,-6%,20%,12.1%,5%,4%,44.1%,3%,19%,77.3% (active),28%,69%,91% (active)
CCCCc1ccc2nc(C)cc(N=[N+]=[N-])c2c1,2%,98% (active),89.7% (active),-14%,90% (active),99% (active),-6%,96% (active),94.8% (active),-14%,48%,94.7% (active),-9%,92% (active),97.2% (active),-2%,98% (active),96.3% (active)
CCCCCCCCCCCC(N)c1ccccc1 (stereo not given),99% (active),99% (active),99.5% (active),99% (active),99% (active),99.5% (active),99% (active),99% (active),99.2% (active),99% (active),99% (active),99.1% (active),99% (active),99% (active),99.2% (active),99% (active),99% (active),99.5% (active)
OCC1(O)OCC(O)C(O)C1O (stereo not given),-3%,72% (active),74.7% (active),-2%,68%,80% (active),0%,60%,72.7% (active),7%,29%,58.8%,1%,69%,72.1% (active),-1%,81% (active),79.5% (active)
CCCCCCCNC1CCCc2cc(OC)ccc21 (stereo not given),40%,56%,85.5% (active),22%,31%,70.5% (active),28%,64%,84.2% (active),28%,54%,72.5% (active),21%,35%,69.8%,20%,60%,71.2% (active)
CCOC1NC(=S)N(C2CCCCC2)C1(C)C (stereo not given),-2%,10%,10.8%,-2%,3%,1.1%,-1%,11%,11.8%,-2%,-11%,75.6% (active),-2%,-9%,-19%,-6%,1%,16.6%
Cc1ccc(S(=O)(=O)N2CCN(C)CC2)cc1,-1%,12%,19.4%,-5%,26%,4.45%,4%,31%,5.5%,1%,16%,-0.55%,1%,39%,40.5%,13%,49%,11.6%
N#CN1CCCC(O)c2sc3ccccc3c2CC1 (stereo not given),3%,9%,56.4%,1%,17%,11.5%,1%,3%,38.9%,3%,-7%,9.85%,-2%,1%,7.3%,-1%,-1%,-0.65%
O=Nc1c(O)c2ccccc2c2ccc([N+](=O)[O-])cc12,21%,64%,69.8%,48%,95% (active),84.8% (active),35%,87% (active),91.7% (active),12%,52%,42.9%,20%,65%,85.2% (active),37%,90% (active),88% (active)
CC(/C=C/c1cccc(C)c1)=N\NC(N)=S,14%,41%,30.4%,12%,38%,53.4%,16%,34%,86.2% (active),1%,11%,38.6%,20%,26%,81.1% (active),23%,38%,80.5% (active)
